In PubChem BioAssay (Tox21):
Records with an inconclusive call do not appear. A call without a number means that no potency is given here. A number with no mark means an inactive call. Calls of active or inactive are those of the source. Calls come from the whole dose curve; as a rule, active = well fitted curve in the direction sought with a large enough effect in the repeat runs; inconclusive = weak or mixed curves; inactive = no such curve, though single readings can be large; an effect the other way counts as inactive or inconclusive.

Assays:
[1] = target: Voltage-gated inwardly rectifying potassium channel KCNH2 (Homo sapiens) (UniProt Q12809); experiment: Human Ether-a-go-go-Related Gene (hERG) channel small molecule antagonists: fluorescence cell-based qHTS assay (AID 1671200);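 note: hERG-expressing U2OS cells given a thallium stimulus after FluxOR II dye loading; series mostly up to about 77 µM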
How it was run: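 In this thallium-flux screen, overnight-cultured U2OS cells bearing the channel are dye-loaded in darkness for an hour, rested 10 min at room temperature, and then monitored kinetically at 480/540 nm for two minutes post-stimulus.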

[2] = target: Cytochrome P450 3A4 (Homo sapiens) (UniProt P08684); experiment: Cytochrome P450 Family 3 Subfamily A Member 4 (CYP3A4) small molecule antagonists: luciferase reporter qHTS assay (AID 1671201); note: potency is the fitted concentration of half-maximal effect; for activity change, negative = inhibition: series mostly up to about 120 µM
How it was run: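 CYP3A4 activity was followed with a P450-Glo proluciferin substrate. Test compounds in DMSO were preincubated 10 min; NADPH regeneration then ran 1 h, and light output was read 20 min after detection reagent.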
Note: nearly all actives have a fitted effect of over 50% in size.

Sequence of Voltage-gated inwardly rectifying potassium channel KCNH2 (Homo sapiens) (Q12809 whole entry, looked up): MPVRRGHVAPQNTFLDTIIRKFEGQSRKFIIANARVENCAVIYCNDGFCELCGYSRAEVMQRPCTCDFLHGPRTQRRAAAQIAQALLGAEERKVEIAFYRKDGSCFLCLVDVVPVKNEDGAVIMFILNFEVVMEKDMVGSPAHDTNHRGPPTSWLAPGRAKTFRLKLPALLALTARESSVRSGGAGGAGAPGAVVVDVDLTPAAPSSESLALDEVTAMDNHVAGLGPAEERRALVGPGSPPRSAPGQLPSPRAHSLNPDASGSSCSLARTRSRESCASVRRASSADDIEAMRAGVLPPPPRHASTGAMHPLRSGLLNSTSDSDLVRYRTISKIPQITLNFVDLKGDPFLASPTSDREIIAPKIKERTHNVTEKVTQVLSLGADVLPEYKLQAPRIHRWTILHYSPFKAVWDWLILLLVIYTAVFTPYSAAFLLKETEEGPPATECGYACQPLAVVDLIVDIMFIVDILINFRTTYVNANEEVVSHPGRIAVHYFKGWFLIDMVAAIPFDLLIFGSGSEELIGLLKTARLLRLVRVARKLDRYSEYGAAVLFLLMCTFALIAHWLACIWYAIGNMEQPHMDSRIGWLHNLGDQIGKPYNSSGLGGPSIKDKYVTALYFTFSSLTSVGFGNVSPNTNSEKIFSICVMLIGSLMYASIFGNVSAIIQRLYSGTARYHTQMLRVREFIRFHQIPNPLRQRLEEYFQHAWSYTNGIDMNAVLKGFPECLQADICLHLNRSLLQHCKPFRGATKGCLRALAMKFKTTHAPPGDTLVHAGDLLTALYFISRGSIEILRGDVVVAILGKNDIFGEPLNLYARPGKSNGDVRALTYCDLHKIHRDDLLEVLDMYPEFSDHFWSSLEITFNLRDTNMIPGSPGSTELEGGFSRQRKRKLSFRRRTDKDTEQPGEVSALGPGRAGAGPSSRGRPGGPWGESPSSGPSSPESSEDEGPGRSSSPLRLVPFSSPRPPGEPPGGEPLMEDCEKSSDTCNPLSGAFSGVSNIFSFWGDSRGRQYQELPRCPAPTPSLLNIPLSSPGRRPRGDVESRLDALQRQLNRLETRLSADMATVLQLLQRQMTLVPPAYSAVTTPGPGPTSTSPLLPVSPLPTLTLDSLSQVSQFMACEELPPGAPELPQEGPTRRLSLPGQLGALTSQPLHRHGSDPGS
Sequence of Cytochrome P450 3A4 (Homo sapiens) (P08684 whole entry, looked up): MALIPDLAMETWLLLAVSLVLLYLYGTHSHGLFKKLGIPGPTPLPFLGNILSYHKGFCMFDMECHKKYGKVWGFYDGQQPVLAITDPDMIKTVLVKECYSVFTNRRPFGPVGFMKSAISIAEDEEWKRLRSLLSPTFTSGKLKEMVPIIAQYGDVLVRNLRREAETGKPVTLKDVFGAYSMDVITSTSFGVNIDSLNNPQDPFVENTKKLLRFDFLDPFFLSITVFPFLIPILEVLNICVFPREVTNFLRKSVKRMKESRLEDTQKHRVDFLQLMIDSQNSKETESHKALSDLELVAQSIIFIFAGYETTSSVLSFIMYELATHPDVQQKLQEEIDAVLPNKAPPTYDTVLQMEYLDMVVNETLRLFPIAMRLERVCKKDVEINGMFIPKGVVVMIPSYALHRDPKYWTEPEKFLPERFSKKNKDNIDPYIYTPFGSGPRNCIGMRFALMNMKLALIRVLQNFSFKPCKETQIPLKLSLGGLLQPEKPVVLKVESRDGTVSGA

**Q.** Which results are given for `CC(=O)OC(C)OC(=O)C(C)c1ccc(-c2ccccc2)c(F)c1` (stereo not given)?
**A.** Potency [1]: inactive; Potency [2]: inactive

**Q.** What does the source list for `COc1ccc(OC)c(Cl)c1`?
**A.** Potency [1]: inactive; Potency [2]: inactive

**Q.** For `Cc1cc(NC(=O)C2=C(O)c3ccccc3S(=O)(=O)N2C)no1`, which Potency [1] is on record?
**A.** inactive

**Q.** What does the source list for `CC(C)(C)OC(=O)c1ccc(O)cc1`?
**A.** Potency [1]: inactive; Potency [2]: inactive

**Q.** For `CC(C)c1ccc2cc(C(C)C)ccc2c1`, which Potency [1] is on record?
**A.** inactive

**Q.** And the Potency [2]?
**A.** inactive

**Q.** With `CC(C)CCCC(C)(C)O` as the compound, how does the Potency [1] read?
**A.** inactive

**Q.** What about the Potency [2] of the same compound?
**A.** inactive

**Q.** How did the Potency [1] turn out when `Cc1cc(Cl)c(C)cc1Cl` was run?
**A.** inactive

**Q.** And the Potency [2]?
**A.** inactive

**Q.** Which results are given for `CC(C)(C)c1n[nH]c(=S)n(N)c1=O`?
**A.** Potency [1]: inactive; Potency [2]: inactive

**Q.** With `Nc1cccc(O)c1` as the compound, how does the Potency [1] read?
**A.** inactive

**Q.** For `Cc1c(I)c(=O)n(-c2ccccc2)n1C`, which Potency [1] is on record?
**A.** inactive

**Q.** What about the Potency [2] of the same compound?
**A.** inactive

**Q.** `O=C1O[C@@H]2[C@@H](O)[C@H](O)O[C@@H]2[C@H]1O` was tested. Which Potency [1] did it give?
**A.** inactive

**Q.** And the Potency [2]?
**A.** inactive

**Q.** For `COC(=O)CCCCCCCC(=O)OC`, which Potency [1] is on record?
**A.** inactive

**Q.** And the Potency [2]?
**A.** inactive

**Q.** For `BrCCCCCBr`, which Potency [1] is on record?
**A.** inactive

**Q.** What about the Potency [2] of the same compound?
**A.** inactive

**Q.** Which Potency [1] does the source give for `Nc1ccc2cc(S(=O)(=O)O)cc(O)c2c1` here?
**A.** inactive

**Q.** And the Potency [2]?
**A.** inactive

**Q.** `CC(=O)/C=C/C1C(C)=CCC(C)C1(C)C` (stereo not given) was tested. Which Potency [1] did it give?
**A.** inactive

**Q.** And the Potency [2]?
**A.** 25.2 µM (active)

**Q.** How did the Potency [1] turn out when `CCOC(=O)c1ccc(OC(=O)CCCCCN=C(N)N)cc1` was run?
**A.** inactive

**Q.** And the Potency [2]?
**A.** inactive

**Q.** Which Potency [1] does the source give for `CCc1ccc(C=O)cc1` here?
**A.** inactive

**Q.** And the Potency [2]?
**A.** inactive

**Q.** Which Potency [1] does the source give for `COc1nccnc1NS(=O)(=O)c1ccc(N)cc1` here?
**A.** inactive

**Q.** What about the Potency [2] of the same compound?
**A.** inactive

**Q.** With `C=CC(OCC)OCC` as the compound, how does the Potency [1] read?
**A.** inactive

**Q.** And the Potency [2]?
**A.** inactive

**Q.** What does the source list for `CC(S)C(=O)NCC(=O)O` (stereo not given)?
**A.** Potency [1]: inactive; Potency [2]: inactive

**Q.** How did the Potency [1] turn out when `COCCOC(=O)C1=C(C)NC(C)=C(C(=O)OC(C)C)C1c1cccc([N+](=O)[O-])c1` (stereo not given) was run?
**A.** inactive

**Q.** How did the activity change, negative = inhibition [1] turn out when `CN1CCN(CC(=O)N2c3ccccc3C(=O)Nc3cccnc32)CC1` was run?
**A.** -0.112% [at 6.97 µM]

**Q.** And the activity change, negative = inhibition [2]?
**A.** 4.83% [at 10.5 µM]

**Q.** `O=C(OCC1(COC(=O)c2cccnc2)CCCC(COC(=O)c2cccnc2)(COC(=O)c2cccnc2)C1O)c1cccnc1` was tested. Which Potency [1] did it give?
**A.** inactive

**Q.** Which results are given for `CCCCCCCCCCl`?
**A.** Potency [1]: inactive; Potency [2]: inactive

**Q.** What does the source list for `Cc1ccc2c(c1)OCC(=O)CO2`?
**A.** Potency [1]: inactive; Potency [2]: inactive

**Q.** How did the Potency [2] turn out when `N#Cc1ccc(C(=O)O)cc1` was run?
**A.** inactive

**Q.** What does the source list for `C=C1CC/C=C(\C)CC[C@@H]2[C@@H]1CC2(C)C`?
**A.** Potency [1]: inactive; Potency [2]: inactive

**Q.** What does the source list for `O=Cc1ccc(Cl)c(Cl)c1`?
**A.** Potency [1]: inactive; Potency [2]: inactive

**Q.** `OCCC(F)(F)C(F)(F)C(F)(F)C(F)(F)C(F)(F)C(F)(F)C(F)(F)C(F)(F)F` was tested. Which Potency [2] did it give?
**A.** inactive

**Q.** For `CCCCCOC(=O)CCC`, which Potency [1] is on record?
**A.** inactive

**Q.** What about the Potency [2] of the same compound?
**A.** inactive

**Q.** How did the Potency [1] turn out when `O=C(O)CCSSCCC(=O)O` was run?
**A.** inactive

**Q.** And the Potency [2]?
**A.** inactive

**Q.** `CCCC/C=C\CCCCCCCCCC=O` was tested. Which Potency [1] did it give?
**A.** inactive

**Q.** And the Potency [2]?
**A.** inactive

**Q.** How did the Potency [1] turn out when `C=C(C)C(=O)OCCOP(=O)(O)OCCOC(=O)C(=C)C` was run?
**A.** inactive

**Q.** And the Potency [2]?
**A.** inactive

**Q.** For `OCCN(CCO)c1cccc(Cl)c1`, which Potency [2] is on record?
**A.** inactive

**Q.** How did the Potency [2] turn out when `CCCCCCCCCCCCCC` was run?
**A.** inactive

**Q.** How did the Potency [1] turn out when `C[Si](C)(C)C` was run?
**A.** inactive

**Q.** And the Potency [2]?
**A.** inactive

**Q.** What does the source list for `CC(CN)CC(C)(C)CCN` (stereo not given)?
**A.** Potency [1]: inactive; Potency [2]: 5.16 µM (active)

**Q.** For `OC[C@H](Cc1cccc(O)c1)[C@H](CO)Cc1cccc(O)c1`, which Potency [2] is on record?
**A.** 18.3 µM (active)

**Q.** How did the Potency [1] turn out when `c1ccc2nccnc2c1` was run?
**A.** inactive

**Q.** What about the Potency [2] of the same compound?
**A.** inactive

**Q.** With `O=C(NCCN1CCOCC1)c1ccc(Cl)cc1` as the compound, how does the Potency [1] read?
**A.** inactive

**Q.** What about the Potency [2] of the same compound?
**A.** inactive

**Q.** Which Potency [2] does the source give for `On1nnc2ccccc21` here?
**A.** inactive

**Q.** `CCCCOCCOC(=O)COc1nc(Cl)c(Cl)cc1Cl` was tested. Which Potency [2] did it give?
**A.** inactive

**Q.** What does the source list for `CCCCCCCCC1CCC(=O)O1` (stereo not given)?
**A.** Potency [1]: inactive; Potency [2]: inactive

**Q.** `Cc1ccsc1/C=C/C1=NCCCN1C` was tested. Which Potency [2] did it give?
**A.** inactive

**Q.** Which results are given for `CC(C(=O)O)c1ccc2c(c1)CC(=O)c1ccccc1S2` (stereo not given)?
**A.** Potency [1]: inactive; Potency [2]: inactive

**Q.** How did the activity change, negative = inhibition [1] turn out when `Oc1cn2c(n1)Nc1ccc(Cl)c(Cl)c1C2` was run?
**A.** -1.03% [at 15.8 µM]

**Q.** What about the activity change, negative = inhibition [2] of the same compound?
**A.** 40.9% [at 23.6 µM]

**Q.** How did the Potency [2] turn out when `CCCCOC(=O)c1ccccc1` was run?
**A.** inactive

**Q.** `CCCCCCCCC(=O)Cl` was tested. Which Potency [2] did it give?
**A.** inactive

**Q.** For `O=C(O)C(=O)Cc1ccccc1`, which Potency [2] is on record?
**A.** inactive

**Q.** For `COc1ccc(Br)c(C)c1`, which Potency [1] is on record?
**A.** inactive

**Q.** What about the Potency [2] of the same compound?
**A.** inactive

**Q.** `C=COCCOCCOCCOC=C` was tested. Which Potency [2] did it give?
**A.** inactive

**Q.** `COCCOCCOCCOCCOCCO` was tested. Which Potency [1] did it give?
**A.** inactive

**Q.** What about the Potency [2] of the same compound?
**A.** inactive

**Q.** What does the source list for `Cc1ccc(S(=O)(=O)O)c(C)c1`?
**A.** Potency [1]: inactive; Potency [2]: inactive

**Q.** Which Potency [2] does the source give for `C=C(C)C(=O)OCc1ccccc1` here?
**A.** inactive

**Q.** What does the source list for `O=C(O)Cc1ccc(Cl)cc1Cl`?
**A.** Potency [1]: inactive; Potency [2]: inactive

**Q.** Which results are given for `CC/C=C\CC1=C(C)CCC1=O`?
**A.** Potency [1]: inactive; Potency [2]: inactive

**Q.** With `ClCCCl` as the compound, how does the Potency [2] read?
**A.** inactive

**Q.** With `Cc1cc(C(C)(C)C)c(O)c(C)c1CC1=NCCN1` as the compound, how does the Potency [2] read?
**A.** inactive

**Q.** With `COCCOCCOCCOCCO` as the compound, how does the Potency [1] read?
**A.** inactive

**Q.** What about the Potency [2] of the same compound?
**A.** inactive

**Q.** Which Potency [1] does the source give for `O=C1c2ccccc2C(=O)c2cc(S(=O)(=O)O)ccc21` here?
**A.** inactive

**Q.** And the Potency [2]?
**A.** inactive

**Q.** `CCCCCCCCCC(C)=O` was tested. Which Potency [1] did it give?
**A.** inactive

**Q.** And the Potency [2]?
**A.** inactive

**Q.** How did the Potency [1] turn out when `CCC(C=O)CC` was run?
**A.** inactive

**Q.** What about the Potency [2] of the same compound?
**A.** inactive
